Our source for the Potency values is PubChem BioAssay (NCATS).

Inconclusive results are not listed. A call without a number means that no potency is given here. The source made the active and inactive calls. Calls come from the whole dose curve; as a rule, active = well fitted inhibition curve with a large enough effect; inconclusive = small, poorly fitted or top-dose-only effect; inactive = flat fitted curve, though single readings scatter.

In this assay the test system is CP286. Description: qHTS profiling for inhibitors of Plasmodium falciparum proliferation (AID 504749). Note: nearly all actives have a fitted effect of over 60% in size. The conditions noted are these: P. falciparum in erythrocytes, SYBR Green DNA, 72 h; series mostly up to 28.7 µM. In a few lines: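 Fluorescence of SYBR Green-bound parasite DNA, read at 485/535 nm, served as the growth measure. Infected erythrocytes were cultured with compound 72 h; artemisinin (0.29 uM) and DMSO wells defined the normalization range.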
In general terms: In qHTS, concentration-response curves come from the screen itself.
Take `C#C[C@]1(O)CC[C@H]2[C@@H]3CCc4cc(OC)ccc4[C@H]3CC[C@@]21C`: the Potency entry is “inactive”. In the case of `Cc1cc(C)cc(OCC2CNC(=O)O2)c1` (centres undefined) it was “inactive”. `Cc1cc(NS(=O)(=O)c2ccc(N)cc2)nc(C)n1`: the Potency result was “inactive”. Take `FC(F)(F)C(F)(F)C(F)(F)C(F)(F)C(F)(F)C(F)(F)C(F)(F)C(F)(F)Br`: the Potency entry was “inactive”. For the compound `CC(=O)NC(=O)c1ccccc1O`, the Potency result is “inactive”. Take `O=C(O)C(Cc1cc(I)c(O)c(I)c1)c1ccccc1` (centres undefined): the Potency entry is “inactive”. With `O=C(O)c1ccc(S(=O)(=O)N(Cl)Cl)cc1` the entry was “inactive”. `CC(=O)Nc1ccc(OCC(O)CNC(C)C)cc1` (centres undefined): the Potency entry was “inactive”.

On to `O=S(=O)(O)c1ccc(O)cc1`, for which the Potency entry is “inactive”.

Turning to `C=C[C@@]1(C)CC(=O)[C@]2(O)[C@@]3(C)[C@@H](O)CCC(C)(C)[C@@H]3[C@H](O)[C@H](OC(C)=O)[C@@]2(C)O1`, the Potency entry is “inactive”. With `CCC1Nc2cc(Cl)c(S(N)(=O)=O)cc2S(=O)(=O)N1` (centres undefined) the entry was “inactive”. For `CC(=O)OCC(=O)[C@H]1CC[C@H]2[C@@H]3CCC4=CC(=O)CC[C@]4(C)[C@H]3CC[C@]12C`, the Potency result was “inactive”. With `CC(C)Nc1cccnc1N1CCN(C(=O)c2cc3cc(NS(C)(=O)=O)ccc3[nH]2)CC1` the entry was “inactive”; with `COc1cc(C(=O)NCc2ccc(OCCN(C)C)cc2)cc(OC)c1OC`, “inactive”. In the case of `Nc1ccc(C(=O)NCC(=O)O)cc1` it was “inactive”; in that of `CCC(CC)(CC(=O)Nc1cccc(/C=C/c2nc(C3CCC3)cs2)c1)C(=O)O`, “inactive”.

Turning to `CCCCCCCCCCCCCCCC(=O)O`, the Potency entry was “inactive”.

As for `Nc1nc(N)c(-c2ccccc2)s1`, the Potency result is “inactive”. With `COc1ccc(C(=O)c2ccccc2O)c(O)c1` the entry was “inactive”.
